26 compounds from PubChem BioAssay (NCI) can be followed below.

This is part of a sample that, as a whole, favours compounds with a hit. Of some 83,000 tested, about 20% had one in any assay.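 Compound tested at a single concentration for 48 hours in 96-well plates; a percent growth value below 10 was scored as active.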 Unmarked numbers belong to inactive results. Active and inactive are the calls of the source.

The subject of this assay is UACC-62 melanoma. In words: NCI-60 one-dose screen, 48 h (100 = growth as untreated, 0 = no growth, -100 = all killed). The following applies: 10 µM.
Turning to `CN(C)c1ccc(/C=C/C=N/NC(=O)c2cc(O)c(O)c(O)c2)cc1`, the growth was 107%.
The result for `Cc1ccc(S(=O)(=O)OCCN(CCOS(=O)(=O)c2ccc(C)cc2)c2c[nH]c(=O)[nH]c2=O)cc1` reads 100%; that for `O=c1oc2cc(OS(=O)(=O)c3ccccc3)ccc2c2c1CCCCC2`, 57.2%.
The result for `COc1ccc(-c2nn(-c3cccc(NC(=O)c4ccc5c(c4)OCCO5)c3)cc2-c2ccncc2)cc1Cl` reads 34.1%; that for `Cc1ncc(-c2ccoc2)c(NC2CCCCCC2)n1`, 104%; that for `Clc1ccc(Sc2nc(NC3CC3)nc(Sc3ccc(Cl)cc3)n2)cc1`, 82.2%.
Then `CN(C)CCN1C(=O)c2cccc3c(-c4ccc5ncn(C6CCCCC6)c5c4)ccc(c23)C1=O`, with 24.6%; and `O=C(Nc1cccc(-n2cc(-c3ccncc3)c(-c3ccc(O)c(Cl)c3)n2)c1)Nc1cccc(C(F)(F)F)c1`, with -49.9% (active).
For `CN(C)Cc1cn(-c2ncc(-c3ccc(C(F)(F)F)cc3)c(NC3CCCCCC3)n2)nn1`, the growth is 97.6%.
The result for `COc1ccc(/C=C/C(C)=N/OCC(=O)O)cc1` reads 113%; that for `COc1ccc(-c2nn(-c3cccc(NC(=O)c4cc(C(F)(F)F)cc(C(F)(F)F)c4)c3)cc2-c2ccncc2)cc1Cl`, 73.6%; that for `O=C1CC[C@@H]2CCCC[C@@H]2C1`, 94.6%.
The result for `COc1ccc(C2=NN(C(=O)c3ccc(S(C)(=O)=O)cc3)C(c3ccc(OC)c(OC)c3)C2)c(OC)c1` (stereo unspecified) reads 95.2%; that for `O=C1OCC2=C1C(c1cccc(Cl)c1)c1cc3c(cc1N2CCO)CCC3` (stereo unspecified), 26.6%.
The result for `COc1ccc2c(c1)N(CCO)C1=C(C(=O)OC1)C2c1cc(OC)c(OC)c(OC)c1` (stereo unspecified) reads 8.69% (active); that for `CCOC(=O)c1ccoc1`, 101%.
Consider `O=S(=O)(NCCNc1nccc(-c2c(-c3ccc(F)cc3)nc3sccn23)n1)c1ccc2ccccc2c1`, for which the growth is 71.7%.
Then `CC1=C(N2CCOCC2)C(N2CCOCC2)=C(C)C(=O)C1=O`, with 109%; and `O=C1OCC2=C1C(c1ccc(Cl)c(Cl)c1)c1cc3c(cc1N2CCO)OCCO3` (stereo unspecified), with 22.5%.
The result for `COc1cc2c(cc1OC)N(CCO)C1=C(C(=O)OC1)C2c1ccc(Cl)c(Cl)c1` (stereo unspecified) reads 101%.
The result for `O=C1NC(=O)c2ncccc21` reads 112%.
As for `CNc1ncc(-c2ccc(C(F)(F)F)cc2)c(NC2CCCCCC2)n1`, the growth is 89.9%.
Take `COc1ccc(/C(=C2/O[C@@H]([C@H]3COC(C)(C)O3)[C@H]3OC(C)(C)O[C@@H]23)c2cc(OC)c(OC)c(OC)c2)cc1O`: the growth is 82.9%.
Then `O=C(NC(Cc1ccc(O)cc1)C(=O)N=Nc1c(O)[nH]c2ccccc12)c1ccccc1` (stereo unspecified), with 88.1%; and `O=C(CNC(=O)OCc1ccccc1)NCC(=O)Oc1ccc([N+](=O)[O-])cc1`, with 107%; and `COc1cc2nc(Nc3cccc(C(=O)O)c3)nc(N)c2cc1OC`, with 90.2%.
